The values that follow come from PubChem BioAssay AID540308 (The Scripps Research Institute Molecular Screening Center, 2011).

The structures appear in SMILES notation. The whole screen tested about 360,000 compounds, of which about 3,500 (0.97%) were called active. This is one part of a sample in which actives are shown more often than they occur.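 Rule for the calls: active = activation above a per-plate cutoff, the mean activation of sample wells on that plate plus 3 SD (cut at about 8% in these data); inactive = the rest.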

In this assay the target is Melanocortin receptor 4 (Homo sapiens) (UniProt P32245). Briefly: activators of MC4R beta-arrestin recruitment – cell-based, luminescence, agonist arm of biased-ligand search, primary screen (AID 540308). As to conditions: U2OS MC4R beta-arrestin complementation, at 8.9 µM, hits give high values, percent of melanotan II response, DMSO zero.
Sequence of Melanocortin receptor 4 (Homo sapiens) (P32245 whole entry, looked up): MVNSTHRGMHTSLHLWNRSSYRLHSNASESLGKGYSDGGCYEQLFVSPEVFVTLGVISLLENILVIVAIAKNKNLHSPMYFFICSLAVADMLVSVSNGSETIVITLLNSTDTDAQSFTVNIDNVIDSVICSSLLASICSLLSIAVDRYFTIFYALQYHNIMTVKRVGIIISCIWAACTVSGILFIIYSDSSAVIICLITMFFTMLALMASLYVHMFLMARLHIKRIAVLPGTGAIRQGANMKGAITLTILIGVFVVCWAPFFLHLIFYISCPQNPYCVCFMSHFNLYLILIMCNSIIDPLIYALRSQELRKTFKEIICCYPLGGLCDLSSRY
On to `CC(C)(C)OC(=O)N1CCC(NC(=O)c2[nH]cnc2C(=O)N[C@@H](Cc2ccccc2)C(=O)OCc2ccccc2)CC1`, for which the activation is 17.8% (active).

For `COCCNc1ncnc2c1ncn2[C@H]1CN(CCN2CCOCC2)C[C@@H](CO)O1`, the activation was -1.53% (inactive).

Consider `COc1ccc(-c2cc(NC=O)c3ncc(-c4ccccc4)n3c2)cc1OC`, for which the activation is 21.5% (active).

Regarding `CCN(CC)C(=O)C1CCCN(Cc2cccc(Cl)c2)C1` (stereo not drawn), the activation is -1.07% (inactive).

As to `O=C(Nc1nnc(COc2ccccc2)s1)Nc1ccccc1F`, the activation was -0.21% (inactive).

`COc1ccc(OCC(=O)NNC(=O)C2CCC2)cc1`: the activation was -1.99% (inactive).

In the case of `O=C(O)COc1ccc(/C=N/O)cc1Br`, the activation was -1.99% (inactive).

With `O=C(COC(=O)CCCN1C(=O)c2cccc3cccc(c23)C1=O)NC1CCS(=O)(=O)C1` (stereo not drawn), the activation is 0.21% (inactive).

As for `COc1cccc(-c2cc3nc(NCc4ccccc4OC)n(C)c(=O)c3s2)c1`, the activation is 6.31% (inactive).

For the compound `O=C(COC(=O)Cn1cnc2ccccc21)Nc1cccc2c1C(=O)c1ccccc1C2=O`, the activation was -2.17% (inactive).

Regarding `O=C(NCCCNC(=O)c1ccccc1Cl)c1cnccn1`, the activation was 0.85% (inactive).

Take `COCCNc1nnc(SCC(=O)NNC(=O)c2ccco2)s1`: the activation is -0.17% (inactive).

Consider `Cn1cc(S(=O)(=O)NC(c2ccccc2)c2ccccc2)c(=O)n(C)c1=O`, for which the activation is -0.18% (inactive).

For the compound `C/C(=N\NC(=O)COc1c(C)cccc1C)c1cccs1`, the activation was 12.1% (active).

Turning to `CCc1nc2ccc(C(=O)N3CCC(O)(Cc4ccccc4)CC3)cn2c1N(C)C(=O)Cc1ccccc1`, the activation was -0.81% (inactive).

Regarding `CC(=O)Oc1ccc(Cn2c(C)c(C(=O)NCc3ccc(C#N)cc3)sc2=O)cc1`, the activation is 0.49% (inactive).

As to `CCCC/C=C/c1cccc2nncn12`, the activation is 0.76% (inactive).

With `COc1cc(NC(=O)c2cccs2)ccc1NC(=O)c1ccccc1Cl`, the activation was 0.56% (inactive).

With `COc1ccc(-c2cc(NC=O)c3ncc(-c4cc(OC)c(OC)c(OC)c4)n3c2)c(OC)c1`, the activation is 7.55% (inactive).

For `O=C(CCCn1c(SCC(=O)c2ccc(F)cc2)nc2ccccc2c1=O)NCc1ccco1`, the activation is 29.6% (active).

Take `CC(=O)c1cccc(-c2cnc3c(NC=O)cc(-c4ccc(N(C)C)cc4)cn23)c1`: the activation is 10% (active).

Take `Cc1nc(C(F)(F)F)ccc1C(=O)N1CCC1(C)C(=O)NS(=O)(=O)c1ccccc1Cl` (stereo not drawn): the activation is -1.94% (inactive).

On to `CC(C)C(=O)Nc1c(C(=O)c2ccc(F)cc2)oc2ccccc12`, for which the activation is 1.16% (inactive).

Regarding `CS(=O)(=O)N1CCCCC1c1cc(C(=O)NCc2ccccc2)no1` (stereo not drawn), the activation is 0.31% (inactive).

Turning to `CC(=O)OC[C@@H]1CN(Cc2ccccc2)C[C@H](n2cnc3c(NCc4ccco4)ncnc32)O1`, the activation was -2.47% (inactive).

`Cc1ccc(CC2(C)C(=O)Nc3ccc(OC(F)(F)F)cc32)cc1` (stereo not drawn): the activation was 6.29% (inactive).

As to `COc1cc(C#Cc2ccc3cc(CCCO)oc(=O)c3c2)cc(OC)c1`, the activation is -2.63% (inactive).

In the case of `Cc1ccc(-n2nc3cc(C)c(NC(=O)c4cccnc4)cc3n2)cc1`, the activation is 2.16% (inactive).

Turning to `COc1cccc(C(O)c2nc(-c3ccc(C)c(C)c3)cs2)c1` (stereo not drawn), the activation is 1.59% (inactive).

Take `CCOC(=O)c1c(NC(=S)SC)sc(C(=O)N2CCc3ccccc3C2)c1C`: the activation was -0.37% (inactive).

Turning to `Cc1cccc2sc(N(CCCN(C)C)C(=O)CCS(=O)(=O)c3ccccc3)nc12`, the activation was -2.28% (inactive).

`O=C(NC1CC1)c1cccc(Br)c1`: the activation is -2.46% (inactive).

For `Cc1ccc(S(=O)(=O)NCCC(=O)Nc2cccc(S(N)(=O)=O)c2)cc1C`, the activation was -1.36% (inactive).

For the compound `Cc1ccccc1S(=O)(=O)NC(=O)C1(C)CCN1C(=O)C1(c2ccc(Cl)cc2)CC1` (stereo not drawn), the activation is 0.06% (inactive).

With `COc1cccc(-n2c(SCC(=O)NC3CCCCC3)nc3n[nH]c(C)c3c2=N)c1`, the activation is -1.4% (inactive).

Regarding `O=C(O)c1cscn1`, the activation is -0.73% (inactive).

For `Fc1ccc(-c2csc(-c3ccc(C4SCCS4)cc3)n2)cc1F`, the activation is 1.21% (inactive).

Regarding `Cn1nnnc1SCC(=O)Nc1sccc1C(N)=O`, the activation was 0.49% (inactive).

Consider `Cc1ccc(Nc2nnc(SCc3ccccc3)s2)cc1`, for which the activation is 16.6% (active).

Take `COCCNc1nc(Nc2ccccc2Cl)c2sc(-c3ccccc3)cc2n1`: the activation is 10.6% (active).

Take `Cc1cccc(C)c1OC(=O)CSc1nnc(-c2ccccc2)o1`: the activation is 15.5% (active).

For `c1ccc(Cn2nnc3c(NCC4CC4)ncnc32)cc1`, the activation is 2.35% (inactive).

Take `O=C(NCc1cccnc1)c1ccc2nc([C@@H]3O[C@H](CO)[C@H](O)[C@H](O)[C@H]3O)[nH]c2c1`: the activation is -1.52% (inactive).

With `CC(=O)NC(c1cccc(F)c1)c1nc(-c2cccc(F)c2)cs1` (stereo not drawn), the activation was 0.2% (inactive).

Take `O=C(COc1ccc(/C=N/NC(=O)c2ccc(O)cc2)cc1)Nc1ccc([N+](=O)[O-])cc1`: the activation is 2.23% (inactive).

As for `O=C1N/C(=C/c2cccn2-c2ccccc2)C(=O)N1c1cccc(Cl)c1`, the activation was 30.7% (active).

As to `COc1cccc(OC)c1C(=O)NC(=S)Nc1ccc(N2CCOCC2)c(Cl)c1`, the activation was -1.34% (inactive).

In the case of `N#C/C(=C(/O)COC(=O)COc1ccc(Cl)cc1)c1nc2ccccc2[nH]1`, the activation was 14.5% (active).

As to `CC(=O)Nc1cccc(-c2ccnc3c2CC(C)(C(=O)NCc2ccco2)O3)c1` (stereo not drawn), the activation was 0.36% (inactive).

As for `COc1cccc(CN2CCC(C(=O)NC(c3ccc4c(c3)OCO4)c3ccccn3)CC2)c1` (stereo not drawn), the activation was -1.26% (inactive).

As to `COc1cccc(CNC(=O)c2cccnc2Sc2ccc(Cl)cc2)c1`, the activation was 0.85% (inactive).

Regarding `COc1ccc(C(=O)n2nc(C)c(Br)c2C)cc1OC`, the activation is 1.71% (inactive).

With `Cc1ccc(CN2C(=O)CCC2C(=O)NCCCN2CCCCC2C)cc1` (stereo not drawn), the activation was -0.33% (inactive).

As to `COc1ccc(OC)c(C(O)c2ncc(-c3cccc(C(F)(F)F)c3)[nH]2)c1` (stereo not drawn), the activation was -1.84% (inactive).

Regarding `COCCN(CCOC)S(=O)(=O)c1ccc(C(=O)Nc2nc3c(s2)CCc2ccccc2-3)cc1`, the activation is 15.6% (active).

Take `O=C(O)c1ccccc1-c1cccc2nncn12`: the activation was 1.15% (inactive).

`COC(=O)C(C)Oc1ccc2c(c1)O/C(=C\c1cccc(Br)c1)C2=O` (stereo not drawn): the activation is 0.36% (inactive).

Take `CCCNC(=O)C1(C)CCN(C(=O)c2ccc(F)cc2Cl)C1` (stereo not drawn): the activation was 0.56% (inactive).

On to `CCOC(=O)c1[nH]cnc1C(=O)Nc1ccccc1C`, for which the activation was 1% (inactive).

On to `COc1cc(NC(=O)c2ccccc2)c(OC)cc1NC(=O)Cc1ccccc1`, for which the activation was -1.99% (inactive).

In the case of `CCOC(=O)N(C)c1c(CC)nc2c(OCc3ccccc3C(=O)OC)cccn12`, the activation was -1.73% (inactive).

`Cc1ccc(C(=O)Nc2sc(Cc3ccc4c(c3)OCO4)c(C)c2C(N)=O)cc1`: the activation was 0.85% (inactive).

As for `COc1ccc(NC(=O)CN(C)C(=O)c2ccc(COc3ccccc3)o2)cc1`, the activation was -0.54% (inactive).

Take `CC(C)c1ccc(Nc2nnc(SCC(=O)c3nnc(-c4ccccc4)o3)s2)cc1`: the activation was -0.71% (inactive).

As to `O=C(OC12CC3CC(CC(C3)C1)C2)c1ccc(NCc2cc(O)ccc2O)cc1`, the activation was 18.7% (active).

As to `OC[C@H]1O[C@@H](c2nc(-c3nc(-c4ccc(F)cc4)no3)cs2)[C@H](O)[C@@H](O)[C@H]1O`, the activation is -1.58% (inactive).

As for `Cc1ccc(C(NC(=O)C2CCN(CCOc3ccc(Cl)cc3Cl)CC2)c2ccccn2)cc1` (stereo not drawn), the activation is 4.91% (inactive).

As to `CCOc1ccc(CNC(=O)C2CCCN(c3nnc(C)c4c(C)n(-c5ccccc5)nc34)C2)cc1` (stereo not drawn), the activation is 5.34% (inactive).

`Cc1cc(C)cc(NS(=O)(=O)Cc2ccccc2)c1`: the activation is 0.25% (inactive).

As for `COc1ccc(O)c(/C=N/N=C/c2cccc([N+](=O)[O-])c2)c1`, the activation is -0.29% (inactive).

On to `CC(=O)c1ccc(Nc2nc(C(N)c3ccccc3Cl)cs2)cc1` (stereo not drawn), for which the activation was -0.98% (inactive).

For `CC=CCn1c(SCCCc2ccccc2)nc2c1c(=O)[nH]c(=O)n2C`, the activation is 1.64% (inactive).

For `COc1ccc(S(=O)(=O)N/N=C\c2ccc(OC)c(COc3ccc(C)cc3[N+](=O)[O-])c2)cc1`, the activation is 12.8% (active).

As for `COc1ccc(-c2noc(COc3ccc(Cl)c(C)c3)n2)cc1`, the activation is 9.56% (active).

Turning to `CCCNC(=O)C1(C)CCN1C(=O)Cc1ccc(-c2ccccc2)cc1` (stereo not drawn), the activation was -0.78% (inactive).

As for `O=C(CSc1nc2ccccc2c(=O)n1Cc1ccc(F)cc1)NCC1CCCO1` (stereo not drawn), the activation is -0.86% (inactive).

With `O=C(CCl)N(Cc1cccc([N+](=O)[O-])c1)c1cccc(Cl)c1`, the activation was 20.4% (active).

As for `COC(=O)c1sccc1NC(=O)CCC1CCCC1`, the activation was 10.9% (active).

Consider `CCN(c1ccccc1)S(=O)(=O)c1ccc(C(=O)Nc2nccs2)cc1`, for which the activation is 8.9% (active).

`Cc1ccc(-n2c(SCC(=O)Nc3ccc4c(c3)OCO4)nnc2-c2ccccn2)cc1`: the activation was 1.14% (inactive).

As for `CN(C(=O)CN1CCN(c2cc(-c3ccc(OCc4ccccc4)cc3)ncn2)CC1)c1ccccc1`, the activation is -0.62% (inactive).

As for `O=C(COc1ccc2c(c1)CCC2)N1CCN(c2ccc(F)cc2)CC1`, the activation is 0.92% (inactive).

For `CCCCOc1ccc(NC(=O)CSCC(=O)OCC)cc1`, the activation was 0.02% (inactive).

As to `O=C(Nc1ccc(OCCO)cc1)c1csc([C@H]2C[C@H](O)[C@@H](CO)O2)n1`, the activation was 1.86% (inactive).

For the compound `S=C(Nc1ccccc1)Nc1ccc2ccccc2c1`, the activation was 0.79% (inactive).

For `CNC(=S)N/N=C/c1ccc(OCc2ccccc2)c(Br)c1`, the activation was 8.56% (active).

With `CCCC(=O)N1CCC1(C)C(=O)Nc1ccc(-n2cncn2)cc1` (stereo not drawn), the activation is 0.24% (inactive).

As for `CCc1nc2c(OCCOc3ccccc3)cccn2c1N(C=O)Cc1ccc(OC)cc1`, the activation was -1.25% (inactive).
